Reference: PubChem BioAssay AID504332 (National Center for Advancing Translational Sciences (NCATS), 2011)
Values joined by “and” are separate entries in the source; they are usually repeats but may differ in a detail not shown here. Equal entries are not always repeated. In all, about 350,000 compounds went through this assay and about 31,000 (8.9%) were called active. Where a call stands in place of a potency, no number is given. Inconclusive results (about 15%) are left out. The sample holds actives, similar compounds and a random draw of the others, so the mix is not that of the screen. Calls come from the whole dose curve; as a rule, active = well fitted inhibition curve with a large enough effect; inconclusive = small, poorly fitted or top-dose-only effect; inactive = no such curve, though single readings can be large or run the other way. Where a structure was tested more than once in an assay, its records may differ in their call.

Molecular target: Histone-lysine N-methyltransferase EHMT2 (Homo sapiens) (UniProt Q96KQ7)
Assay: qHTS Assay for Inhibitors of Histone Lysine Methyltransferase G9a; note: nearly all actives have a fitted effect of over 75% in size
Settings: G9a H3K9 monomethylation, AlphaScreen, 2 h; series mostly up to 59 µM
Outline: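 Chemiluminescent proximity detection of H3K9 monomethylation, read after 10 min bead incubation in the dark. Reaction: 20 nM G9a, 500 nM biotin-H3K9 peptide, 20 uM SAM cofactor, 2 h, room temperature, following 15 min enzyme-compound preincubation.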
Potency is the fitted concentration of half-maximal effect.

Sequence of Histone-lysine N-methyltransferase EHMT2 (Homo sapiens) (Q96KQ7 913-1193 limits assumed): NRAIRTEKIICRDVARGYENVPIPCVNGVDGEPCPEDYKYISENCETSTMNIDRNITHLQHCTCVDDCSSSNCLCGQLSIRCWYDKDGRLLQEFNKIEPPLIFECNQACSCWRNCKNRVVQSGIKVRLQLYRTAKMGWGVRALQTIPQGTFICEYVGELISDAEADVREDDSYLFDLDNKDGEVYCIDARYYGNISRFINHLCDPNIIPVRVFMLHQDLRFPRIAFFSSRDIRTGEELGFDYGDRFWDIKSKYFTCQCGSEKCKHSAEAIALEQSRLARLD

| SMILES | Potency | activity, negative = inhibition |
| --- | --- | --- |
| CC(C)(C)c1ccc(C(=O)N2CCC(c3nc(-c4ccc(S(=O)(=O)N5CCCC5)cc4)no3)CC2)cc1 | inactive | – |
| CCC1=Nc2cc(C(=O)NCCN3CCCC3)ccc2Sc2ccc(C)cc21 | inactive | – |
| CC(C)C(c1nnnn1CCc1ccccc1)N1CCN(C(=O)c2ccco2)CC1 (configuration not stated) | – | 0.196% [at 102 µM] (inactive) |
| CC(C)N(Cc1nnc(-c2ccc(Cl)cc2)o1)C(=O)C1=COCCO1 | – | -1.89% [at 102 µM] (inactive) |
| CCOCCCNCc1ccc(OCc2ccc(F)cc2)c(OC)c1 | 7.08 µM (active) | – |
| Cc1cc(C)c2oc(C(=O)Nc3c(C(=O)Nc4ccccc4)oc4ccccc34)cc(=O)c2c1 | inactive | – |
| CC(C)CC(=O)N1CCN(Cc2cccc(Cl)c2)CC1 | 22.4 µM (active) | – |
| COc1ccc(NCCc2ccccn2)cc1 | 39.8 µM (active) | – |
| O=c1cc(-c2ccccc2)[nH]c2cc(F)ccc12 | inactive | – |
| COc1ccc(-c2nn(CC(=O)Nc3ccccc3F)c3c2cnc2ccc(F)cc23)cc1 | inactive | – |
| O=C(COc1ccccc1)N1CCc2ccccc2C1 | inactive | – |
| Cc1ccc(CCN2CC(C(=O)O)CC2=O)cc1 (configuration not stated) | inactive | – |
| O=C(O)c1ccccc1-c1ccccc1C(=O)NCCc1ccccc1 | – | 15.9% [at 102 µM] (inactive) |
| Cc1ccc(Cl)cc1N1CCN(C(=O)c2cn(C)c3ccc(S(=O)(=O)N(C)C4CCCCC4)cc3c2=O)CC1 | inactive | – |
| Nc1ccc(OCC(O)C[n+]2ccc(CCS(=O)(=O)[O-])cc2)cc1 (configuration not stated) | 39.8 µM (active) | – |
| COc1ccc(Cn2cc(C(=O)c3ccc(C)cc3)c(=O)c3cc(OC)c(OC)cc32)cc1 | inactive | – |
| CCOC(=O)c1ccc(CN(Cc2ccccc2)S(=O)(=O)c2ccc(Cl)cc2)cc1 | inactive | – |
| O=C(CCCCCn1c(=S)[nH]c2ccsc2c1=O)NC1CCCCC1 | 10 µM (active) | – |
| COC(=O)c1ccccc1NC(=O)c1ccc2c(=O)n3c(nc2c1)CCCCC3 | inactive | – |
| CN(CC(=O)Nc1cccc(F)c1)C(=O)C1CC(=O)N(CCc2ccccc2)C1 (configuration not stated) | inactive | – |
| CCOc1ccccc1N(C)C(=O)c1cc2c(s1)-c1ccccc1OC2 | inactive | – |
| c1ccc(-n2ncc(-c3nn[nH]n3)n2)cc1 | 50.1 µM (active) | – |
| Cc1ccc(S(=O)(=O)NCCC(=O)NNC(=O)C2COc3ccccc3O2)cc1 (configuration not stated) | inactive | – |
| CCOC(=O)C1CCN(C(=O)COC(=O)C2CCN(S(=O)(=O)c3ccc4c(c3)OCCO4)CC2)CC1 | inactive | – |
| Cc1cccc(N2CCN(C(C)C(=O)N3CCc4ccccc43)CC2)c1C (configuration not stated) | inactive | – |

| SMILES | Potency | activity, negative = inhibition |
| --- | --- | --- |
| CCOc1ccccc1NC(=O)Cn1c2ncccc2c(=O)n1-c1ccc(C)c(C)c1 | inactive | – |
| CCS(=O)(=O)N1Cc2ccccc2CC1C(=O)Nc1ccc(OC)cc1OC (configuration not stated) | inactive | – |
| O=C1COc2ccc(S(=O)(=O)NCCc3ccc(Cl)cc3)cc2N1 | inactive | – |
| Fc1ccc(Nc2nc(SCc3ccccc3Cl)nc3ccccc23)cc1 | inactive | – |
| Cc1cccc(C(=O)N2CCc3cc(CNC(=O)Cc4ccc(F)cc4)ccc32)c1 | inactive | – |
| O=[N+]([O-])c1ccc(N2CCN(S(=O)(=O)c3ccc4ccccc4c3)CC2)cc1NCc1ccco1 | inactive | – |
| COc1ccc(CCNC(=O)c2ccc3c(c2)sc2nc(-c4ccc(C)cc4)cn23)cc1OC | inactive | – |
| COc1ccc(NC(=O)c2cn(-c3ccccc3)nc2SC)cc1 | 39.8 µM (active) | – |
| Fc1ccc(-c2nn(-c3ccccc3Cl)c3c2cnc2ccccc23)cc1 | inactive | – |
| CCn1c(CN2CCC(C)CC2)nc2cc(NC(=O)c3ccccc3[N+](=O)[O-])ccc21 | inactive | – |
| CCOC(=O)C1CCN(c2nc3c(S(=O)(=O)c4ccc(CC)cc4)nnn3c3ccc(Cl)cc23)CC1 | inactive | – |
| C[C@@]12C(=O)N(c3cccc(Br)c3)C(=O)N1[C@H](c1ccc(Cl)cc1)[C@@H]1C(=O)N(C3CCCCC3)C(=O)[C@@H]12 | inactive | – |
| CCCCN(C)c1ccc([N+](=O)[O-])cc1 | inactive | – |
| CCOC(=O)c1c(-c2ccccc2)oc2ccc(OCC(N)=O)cc12 | inactive | – |
| COc1ccc(NC(=O)C(C)N2c3cccc4cccc(c34)S2(=O)=O)c(OC)c1 (configuration not stated) | inactive | – |
| Cc1nc2cc3c(cc2s1)OCO3 | inactive | – |
| O=C(c1cc(S(=O)(=O)N2CCOCC2)ccc1Cl)N1CCOCC1 | inactive | – |
| COc1ccc(NC(=O)C2CCN(S(=O)(=O)c3ccc4[nH]c(=O)oc4c3)CC2)c(OC)c1 | – | -3.14% [at 102 µM] (inactive) |
| O=C1c2ccccc2NC(c2ccccn2)N1NS(=O)(=O)c1ccccc1 (configuration not stated) | inactive | – |
| CCc1ccc(OC(C)C(=O)Nc2ccc(S(=O)(=O)Nc3cc(C)on3)cc2)cc1 (configuration not stated) | – | -9.68% [at 102 µM] (inactive) |
| CC1CCN(C(=S)c2cccc([N+](=O)[O-])c2)CC1 | 35.5 µM (active) | – |
| COC(=O)[C@H]1[C@H]2C[C@H]3c4[nH]c5ccccc5c4CCN3C[C@@H]2CC[C@@H]1O | inactive and 12.6 µM (active) | – |
| CCN1CCN(Cc2c(O)ccc3oc(C)c(C(=O)Nc4ccc(C)cc4C)c23)CC1 | inactive | – |
| Cc1ccccc1C(=O)NC(=S)NC1CC1 | inactive | – |
| CCCC(=O)NC(=S)Nc1ccc(CN2CCOCC2)cc1 | inactive | – |

| SMILES | Potency | activity, negative = inhibition |
| --- | --- | --- |
| O=C(CN1CCCCC1)Nc1ccccc1C(=O)NC1CC1 | – | -7.68% [at 102 µM] (inactive) |
| COc1ccc(NC(=O)c2cc3cc(C)ccc3n2C)cc1 | inactive | – |
| Cc1c(C)n(Cc2ccc(Cl)cc2)c2ccc(C(=O)NCCCN3CCOCC3)cc12 | 44.7 µM (active) | – |
| COc1ccc(Cl)cc1NC(=O)CSc1nc2ccccc2c2nc(-c3ccccc3)nn12 | inactive | – |
| CCC1S/C(=N/N=C/c2ccco2)NC1=O (configuration not stated) | inactive | – |
| CN(C)CCOCCOc1ccc(Cl)c2ccccc12 | 14.1 µM (active) | – |
| CCOC(=O)CCc1c(C)c2ccc(OCc3nn[nH]n3)c(C)c2oc1=O | 50.1 µM (active) | – |
| CCc1ccc(Oc2coc3cc(O)ccc3c2=O)cc1 | inactive | – |
| O=C(C1CC1)N1CCc2cc(Br)cc(S(=O)(=O)N3CCN(c4ccccc4F)CC3)c21 | inactive | – |
| COc1ccccc1Cc1nc2ccccc2nc1SCC(=O)N1CCCc2ccccc21 | inactive | – |
| CC1CCCN(C(=O)CN2C(=O)c3ccccc3S2(=O)=O)C1 (configuration not stated) | – | 6.05% [at 2.33 µM] (inactive) |
| Cc1ccc(NC(=O)CSc2nc3c(c(=O)[nH]2)CN(Cc2ccc4c(c2)OCO4)CC3)cc1C | inactive | – |
| Cc1nn(-c2ccc(N3CCCCC3)nn2)c(C)c1CCC(=O)NCc1ccc(F)cc1 | inactive | – |
| Fc1ccc(-c2ccc(-c3nn4c(-c5ccco5)nnc4s3)o2)cc1 | 15.8 µM (active) | – |
| CC1(C(=O)NNC(=S)NCC2CCCO2)CC1(Cl)Cl (configuration not stated) | inactive | – |
| COC(=O)c1sc(=S)n(-c2ccccc2)c1N | 3.16 µM (active) | – |
| O=C(Nc1cc2c3c(c1)CC(=O)N3CCC2)c1ccccc1F | inactive | – |
| CCCCOc1ccc(Cl)cc1CSc1nncn1N | 7.08 µM (active) | – |
| COc1ccc2c(c1OC)C(=O)OC2c1c(O)nc(SC)n(-c2ccccc2)c1=O (configuration not stated) | – | 4.51% [at 12.7 µM] (inactive) |
| COc1ccc(C=Nc2cccc3ncccc23)cc1 | inactive | – |
| Cn1c(=O)n(Cc2c(F)cccc2Cl)c(=O)c2c1nc1n2CCN1c1ccc(F)cc1 | inactive | – |
| CCc1ccc(NC(=O)CCNS(=O)(=O)c2cccs2)cc1 | inactive | – |
| COc1ccc(Cc2nnc(SCC(=O)Nc3ccc(C)c(Cl)c3)[nH]c2=O)cc1 | inactive | – |
| CC(C)(C)CC(C)(C)NCC(O)COCCOc1ccc(Br)cc1 (configuration not stated) | inactive | – |
| CCCCC(CC(C)O)c1n[nH]c(=S)n1-c1ccccc1 (configuration not stated) | 5.01 µM (active) | – |

| SMILES | Potency | activity, negative = inhibition |
| --- | --- | --- |
| Cc1noc(NS(=O)(=O)c2ccc(NC(=O)c3oc4ccc(F)cc4c3C)cc2)c1C | inactive | – |
| CCCCN(C1CCS(=O)(=O)C1)S(=O)(=O)c1ccc(C(C)C)cc1 (configuration not stated) | – | -28.2% [at 102 µM] (inactive) |
| O=S(=O)(NCCc1ccccc1)c1ccccc1 | inactive | – |
| CCN1C(=NCCc2cccnc2)N[C@@H](c2ccccc2)[C@H](C(=O)OC)[C@H]1C | – | -5.2% [at 12.7 µM] (inactive) |
| O=C(O)c1ccc(NC(=O)c2ccc(COc3ccc(Cl)cc3)o2)cc1 | inactive | – |
| CC(OC(=O)c1ccccc1NCCO)C(=O)Nc1ccnn1C(C)C (configuration not stated) | – | -12.9% [at 12.7 µM] (inactive) |
| O=C(c1c(F)cccc1F)N1CCN(S(=O)(=O)c2ccc3c(c2)OCCO3)CC1 | – | -0.69% [at 0.501 µM] (inactive) |
| CNC(=O)c1c(NC(NC(=O)c2ccco2)C(=O)c2ccc(Cl)cc2)sc2c1CCCC2 (configuration not stated) | 11.2 µM (active) | – |
| Cn1c(=O)cc(OCC(=O)N2CCN(c3ccccc3)CC2)c2ccccc21 | inactive | – |
| CCN(CC)S(=O)(=O)c1ccc2c(c1)N(CC(=O)NCC(C)c1ccccc1)C(=O)CO2 (configuration not stated) | inactive | – |
| CCOCCCNc1nc(-c2ccccc2)nc2ccccc12 | inactive | – |
| COc1ccc2[nH]c3ccc(OC)cc3c2c1 | 50.1 µM (active) | – |
| CC(C)CC(=O)N1CCN(Cc2ccccc2Br)CC1 | 20 µM (active) | – |
| CCCN(CC1CC1)C(=S)NC(=O)c1ccccc1Br | inactive | – |
| O=C(COC(=O)/C=C/c1ccc(OC(F)F)cc1)NC1CCCCC1 | inactive | – |
| O=C(c1cc(-c2ccc(F)cc2)on1)N1CCN(c2ccc(F)cc2)CC1 | inactive | – |
| COc1ccc(Cl)cc1NC(=O)CCn1c(=O)c2cccn2c2ccccc21 | inactive | – |
| O=C(Nc1n[nH]c(C(F)(F)F)n1)c1cccs1 | inactive | – |
| Cc1nnc(SCc2cccc(Cl)c2)n(N)c1=O | inactive | – |
| COc1cccc(NC(=O)CN2C(=O)c3ccccc3Sc3ncccc32)c1 | inactive | – |
| COC(=O)c1ccc(COC(=O)c2cnc(Cl)c(Cl)c2)cc1 | inactive | – |
| N#Cc1nc(Cc2cccc3ccccc23)oc1NCc1ccc2c(c1)OCO2 | 10 µM (active) | – |
